Source: PubChem BioAssay (National Center for Advancing Translational Sciences (NCATS))
Methyltransferases: Primary Screen for Target Class Profiling of Small Molecule Inhibitors of Methyltransferases | calls only at 40 µM | purified enzyme, MTase-Glo SAH luminescence; active compounds read low | 25,000 compounds, 3.9% hits | AID 1745853, 2022; call rule not given here
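Each enzyme was assayed with SAM and its substrate. SAH formation detected by MTase-Glo luminescence; single-point 40 uM screen[…].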
Calls only; - = inactive; + = active, no number; ! = not confirmed by another sample. The entries come from a sample that favours hits as a whole.

SMILES	Methyltransferases
O=S(=O)(c1ccccc1)c1nnn2c1nc(NC1CCN(Cc3ccccc3)CC1)c1cc(Cl)ccc12	-
Cc1cc(C)cc(N2C(=O)c3cc4occc4n3CC2(C)C(=O)NC2CCC(C)CC2)c1 (stereo not drawn)	-
CN(C)CC1CCn2c(c(C3=C(c4cn(C)c5ccccc45)C(=O)NC3=O)c3ccccc32)C1 (stereo not drawn)	+!
COc1ccc(CN2C(=O)c3cc(-c4ccccc4)nn3CC2(C)C(=O)NCc2ccccc2)cc1OC (stereo not drawn)	-
C[C@@H]1O[C@@H](O[C@H]2[C@H](OC(=O)[C@]34CCC(C)(C)C[C@H]3C3=CCC5[C@@]6(C)C[C@@H](O)[C@@H](O)[C@@](C)(CO)C6[C@H](O)C[C@@]5(C)[C@]3(C)CC4)OC[C@H](O)[C@@H]2O)[C@H](O)[C@H](O)[C@H]1O[C@@H]1OC[C@@H](O)[C@H](O[C@H]2O[C@H](C)[C@@H](O)[C@H](O)[C@@H]2O)[C@H]1O (stereo partly drawn)	-
CCCC1c2ccc(C)n2CCN1C(=O)Nc1cccc2c1CCCC2 (stereo not drawn)	-
CCC(C)NC(=O)c1ccc2c(=O)n(C)c3nn(Cc4ccc(F)cc4Cl)c(=O)n3c2c1 (stereo not drawn)	-
Cc1cccc(NC(=O)CSc2nnc3n(Cc4ccccc4)c(=O)c4ccccc4n23)c1	-
CC(C)N(CCCNC(=O)Nc1ccc(C(C)(C)C)cc1)C[C@H]1O[C@@H](n2cc(Br)c3c(N)ncnc32)[C@H](O)[C@@H]1O	+
CCOC(=O)c1cc2n(n1)CC(C)(C(=O)NCc1ccccc1OC)N(c1cc(OC)cc(OC)c1)C2=O (stereo not drawn)	-
O=C1CCN(Cc2cccc(F)c2)CCCCCCN1	-
CCCN1C(=O)c2cc(C(=O)NCCCc3ccccc3)nn2CC1(C)C(=O)NC1CCCC1 (stereo not drawn)	-
O=C(CCc1nnn2c1CN(Cc1cn[nH]c1-c1ccc(F)cc1)CC2)N1CCCC1	-
C=C1C(=O)OC2C(OC(=O)C=C(C)C)C(C)=C3C(=O)C=C(C)C3C(O)C12 (stereo not drawn)	+
CN(CCc1ccc(Nc2ncc(-c3cccnc3)s2)cc1)Cc1ccccc1	+
O=C(c1nc2c(o1)CCN(Cc1cccc(F)c1)CC2)N1CCOCC1	-
CC(C)NC(=O)c1sc(=S)n2c1[nH]c(=O)c1ccc(C(=O)NC(C)CCc3ccccc3)cc12 (stereo not drawn)	-
Clc1ccc(-c2nnn3c2nc(NC2CCCC2)c2ccccc23)cc1	-
O=[S+]1([O-])NC2(CCN(Cc3ccccc3C(F)(F)F)C2)CNc2ccccc21 (stereo not drawn)	-
COc1cc(/C=C/C(=O)O[C@H]2[C@H](O)[C@@H](CO)O[C@@]2(CO)O[C@H]2O[C@H](CO)[C@@H](O)[C@H](O)[C@H]2O)cc(OC)c1O	-
COc1ccc(CC(=O)Nc2ccc3c(c2)CN(CCOc2ccccc2)C(=O)C(C)O3)cc1 (stereo not drawn)	-
CC1(C(=O)NC2CCCCC2)Cn2c(cc3ccccc32)C(=O)N1Cc1ccc2c(c1)OCO2 (stereo not drawn)	-
COc1ccc([C@H]2CN(C(=O)C3CCN(C(=O)N(C)C)CC3)C[C@@H]2N)cc1	-
COCCc1noc(CNC(=O)c2ccc(-c3ccccc3Cl)o2)n1	-
O=S(=O)(Nc1ccc(F)cc1)c1ccc2[nH]c3c(c2c1)CCCC3	-
SMILES	Methyltransferases
c1c(-c2nc(C3CCOC3)no2)sc2c1CCCC2 (stereo not drawn)	-
OC[C@H]1O[C@@H](OCCc2ccc(O)cc2)[C@H](O)[C@@H](O)[C@@H]1O	-
CCOc1ccccc1CN1C(=O)c2c(C(=O)OC)ncn2CC1(C)C(=O)NC1CCCC1 (stereo not drawn)	-
COc1ccc2nc([C@H]3CCN(Cc4cccnc4)C3)[nH]c2c1	-
COc1ccc(CCN2C(=O)c3cc4ccccc4n3CC2(C)C(=O)NCc2ccccc2)cc1OC (stereo not drawn)	-
COc1cccc(-c2cn(-c3ccc(CCN4CCC(O)CC4)cc3)c3ncnc(N)c23)c1	+
CC(C)OCCCn1c(=O)c2ccccc2n2c(SCC(=O)Nc3ccc(F)cc3F)nnc12	-
O=c1cc(-c2ccccc2)oc2c(O)c(O)ccc12	-
O=C(c1ccco1)N1CCCCC1c1nc(C2CC2)n[nH]1 (stereo not drawn)	-
O=C(NCc1ccccc1C(F)(F)F)c1cccc2c1CCN2C(=O)C1CC1	-
O=C(Cn1c(=O)oc2cc(S(=O)(=O)N3CCCC3)ccc21)NCCC1=CCCCC1	-
O=S(=O)(c1ccc(Cl)cc1)c1nnn2c1nc(NCc1ccccc1)c1ccccc12	-
CCC(C(=O)NCc1ccc(OC)cc1)n1ccc2cc(S(=O)(=O)N3CCCCC3)ccc21 (stereo not drawn)	-
Fc1ccc(CN2CCC(Nc3ccc(C(F)(F)F)nn3)CC2)cc1F	-
O=C1c2cc(N3CCOCC3)nc(-c3cccc(CO)c3)c2CN1c1ccccc1	-
COc1cc2nc(N3CCN(C(=O)c4ccco4)C4CCCCC43)nc(N)c2cc1OC (stereo not drawn)	+
CNC1CCC(N(Cc2cccc(-c3ccncc3)c2)C(=O)c2sc3ccccc3c2Cl)CC1 (stereo not drawn)	+
CCC(C(=O)NCc1ccc(OC(C)C)cc1)n1ccc2cc(S(=O)(=O)N3CCCCC3)ccc21 (stereo not drawn)	-
Cc1ccc(CNC(=O)C(C)n2ccc3cc(S(=O)(=O)N4CCCCC4)ccc32)cc1 (stereo not drawn)	-
O=C(/C=C/c1ccc(O)cc1)OC[C@]12O[C@H]1[C@@H](O)[C@@H]1C=CO[C@@H](O[C@@H]3O[C@H](CO)[C@@H](O)[C@H](O)[C@H]3O)[C@@H]12	-
CC(C)n1c(=O)c2ccc(C(=O)NC3CCCCC3)cc2n2c(=O)n(Cc3ccccc3Cl)nc12	-
Cc1cc2nn(CC(=O)Nc3ccc4c(c3)OCCO4)c(=O)n2c(Nc2ccccc2C)n1	-
Cc1cc(Nc2ccc(NC(=O)c3ccc(Nc4ccnc5ccccc45)cc3)cc2)nc(N)n1	+
Cc1cc2c(cc1C1(c3ccc(C(=O)O)cn3)CC1)C(C)(C)CCC2(C)C	-
CC(C)c1noc([C@@H]2Cc3nc[nH]c3CN2C(=O)CC(C)(C)CC(=O)O)n1	-
SMILES	Methyltransferases
COC(=O)CNC(=O)NCCc1ncc(C)n1C1CCCC1	-
c1nc(NC2CCCCCC2)c2cc(CNC[C@H]3CCCO3)sc2n1	-
CC1(C(=O)N2CCc3ccccc32)CCCCC(=O)N1 (stereo not drawn)	-
Cc1cccc(N2C(=O)c3cc(C(C)(C)C)nn3CC2(C)C(=O)NC2CCCCC2)c1C (stereo not drawn)	-
COc1ccc(C(=O)N2CCN(CCCn3nc4n(c3=O)CCCC4)CC2)cc1	-
Cc1ccc(Nc2nccc(N(C)c3ccc4c(C)n(C)nc4c3)n2)cc1S(N)(=O)=O	+
O=C(O)CC1(O)C(=O)Nc2ccccc21 (stereo not drawn)	+
CC(C)OCCCNC(=O)c1ccc2c(=O)nc3c(-c4cccc(F)c4)n[nH]n3c2c1	-
Brc1c(Br)c(Br)c2n[nH]nc2c1Br	+
Cc1c(OCC(F)(F)F)ccnc1CS(=O)c1nc2ccccc2[nH]1 (stereo not drawn)	+
COc1ccccc1CNC(=O)C1c2c(n(C)c3ccccc23)SCC(=O)N1c1cccc(Cl)c1 (stereo not drawn)	-
